High-throughput results: PubChem BioAssay, National Center for Advancing Translational Sciences (NCATS)
HPGD block – blocks human HPGD enzyme activity; P15428; Potency, µM, for the others: at the top dose activity change, negative = inhibition, most hits filed as inhibitors; purified HPGD, NADH fluorescence kinetic, PGE2 substrate; hit rate 4.3% among 150,000; active means well fitted inhibition curve with a large enough effect, not every such curve was filed as active; inconclusive means small, poorly fitted or top-dose-only effect, or another doubt; inactive means no such curve, though single readings can be large or run the other way; further: potency means the concentration at half of the fitted maximal effect
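20 nM HPGD preincubated 15 min at room temperature with compound in 50 mM Tris-HCl pH 8, 0.01% Tween 20. Started with 1 mM NAD+ and 30 uM prostaglandin E2; NADH fluorescence (360/450 nm) read 5 times over 30-s intervals, last minus first.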
GLA inh pH 4.5 – inhibitors of human alpha-galactosidase A at pH 4.5 | P06280 | purified enzyme, 4-MU-alpha-Gal fluorescence, pH 4.5 | activity change, negative = inhibition, % at 105 µM | 230,000 tested, under 10 active | AID 1467;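 further: 0% = full activity with enzyme and -100% = basal without enzyme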
12-hLO inh – 12-hLO (ALOX12) enzyme inhibition | hit rate 0.12% among 150,000 | Potency, µM (doses to about 57.1 µM), without a hit: at the top dose activity change, negative = inhibition, actives largely listed as inhibitors | purified 12-hLO, xylenol orange hydroperoxide absorbance | P18054; further: potency means the concentration at half of the fitted maximal effect; nearly all actives have a fitted effect of over 55% in size
Target sequence (P18054 whole entry, looked up): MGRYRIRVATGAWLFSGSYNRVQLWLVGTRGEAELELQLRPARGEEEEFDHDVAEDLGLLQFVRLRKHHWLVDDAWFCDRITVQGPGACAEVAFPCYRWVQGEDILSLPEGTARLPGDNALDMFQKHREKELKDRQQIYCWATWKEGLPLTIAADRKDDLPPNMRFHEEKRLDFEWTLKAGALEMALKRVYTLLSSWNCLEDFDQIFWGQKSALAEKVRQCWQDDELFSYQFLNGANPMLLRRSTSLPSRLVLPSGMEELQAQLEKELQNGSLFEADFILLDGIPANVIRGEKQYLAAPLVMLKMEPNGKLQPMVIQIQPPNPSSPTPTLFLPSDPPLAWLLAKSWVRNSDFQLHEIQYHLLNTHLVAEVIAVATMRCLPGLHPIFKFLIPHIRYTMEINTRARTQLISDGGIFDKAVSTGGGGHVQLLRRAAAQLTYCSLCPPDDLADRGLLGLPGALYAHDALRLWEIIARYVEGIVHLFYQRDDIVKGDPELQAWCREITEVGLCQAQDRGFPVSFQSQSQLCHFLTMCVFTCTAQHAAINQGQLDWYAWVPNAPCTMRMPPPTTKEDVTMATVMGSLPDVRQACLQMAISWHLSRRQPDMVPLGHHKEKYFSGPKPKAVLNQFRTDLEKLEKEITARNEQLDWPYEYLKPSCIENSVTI
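Hydroperoxide output read as Fe(III)-xylenol orange absorbance, 573-to-405 nm ratio, after 30 min reaction with 40 uM arachidonic acid. Enzyme: 150 nM purified human 12hLO, 15 min compound preincubation; 25 mM Hepes pH 7.0, room temperature.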
GLA spleen mod – alpha-galactosidase A (human) modulation | P06280 | AID 2107 | Potency, µM (top dose mostly 80 µM), for inactives: at the highest dose activity change, negative = inhibition, usual class: inhibitors | hit rate 0.008% among 240,000 | human spleen homogenate, 4MU-alpha-Gal fluorescence, 40 min;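 further: potency means the concentration at half of the fitted maximal effect; 0% = enzyme with vehicle and -100% = no enzyme basal signal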
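Human spleen homogenate (1 ug) as enzyme source, 4-methylumbelliferyl-alpha-D-galactopyranoside 1 mM final, citrate/phosphate pH 5.0 with 0.01% Tween-20. Compounds 40 min at 37C, NaOH/glycine stop; fluorescence Ex 365/Em 440, Hill-fit AC50.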
PNC assembly inh – blocks assembly of the perinucleolar compartment; PC3M PTB-GFP, PNC prevalence imaging, 16 h; active compounds read low; hit rate 3.1% among 140,000; AID 2417; activity change (PNC), negative = inhibition, % at 10 µM;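 active means readout at or below -70, meaning at least 70% loss of cells showing the perinucleolar compartment, a nuclear body marking cancer cells; inconclusive means readout between -30 and a set limit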;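 further: plate controls were DMSO wells for no effect and camptothecin positive control wells for full effect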
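PC3M cells stably expressing PTB-GFP, 750–1000 cells/well, treated 16 h at 37 °C with compound (23 nl of library stock), in duplicate. After paraformaldehyde fixation and Hoechst stain, imaged at 20x; PNC prevalence scored by image analysis.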
ALDH1A1 block – blocks purified human ALDH1A1 activity. hit rate 7.3% among 220,000. Purified ALDH1A1, NADH fluorescence, propionaldehyde substrate. AID 1030. P00352. Potency, µM (series often up to 75.3 µM), for the others: top-dose activity, negative = inhibition, most hits filed as inhibitors; active means well fitted inhibition curve with a large enough effect, not every such curve was filed as active; inconclusive means small, poorly fitted or top-dose-only effect, or another doubt; inactive means no such curve, though single readings can be large or run the other way;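 further: potency means the concentration at half of the fitted maximal effect; plate controls were no enzyme wells and a reference inhibitor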
Starred values were filed as active, the others as inactive; u = inconclusive; x = not tested or not shown. In the library only some 10% were active in any assay of this set; here they are far more common. Unless noted, the call rests on the fitted dose curve; in most records, active means well fitted curve in the direction sought with a large enough effect; inconclusive means small, poorly fitted or top-dose-only effect, or another doubt; inactive means no such curve, though single readings can be large; an effect the other way counts as inactive or inconclusive. Unless noted, on the % scale 0 is the no-effect control and ±100 the full control effect.

SMILES	HPGD block	GLA inh pH 4.5	12-hLO inh	GLA spleen mod	PNC assembly inh	ALDH1A1 block
CC1=NNC(=O)C1C(c1cccc(O)c1)C(C#N)C#N (stereo not drawn)	x	-4	x	1%	x	x
CC(CCN(C)C)OC(=O)c1ccc(C(C)c2ccccc2)o1 (stereo not drawn)	-6%	3	3%	-8%	-107*	40µM*
Cn1cccc1C(=O)N1CCC[C@@]2(CCN(Cc3ccccc3)C2)C1	-8%	x	2%	-11%	x	-9%
CCOC(=O)CSc1nnc(CSc2nc3sc4c(c3c(=O)[nH]2)CCCC4)n1-c1ccccc1	14µM*	-5	7%	6%	67	0%
Nc1n[nH]c(=S)n1-c1ccc(Cl)cc1	x	1	x	-8%	x	1.6µM*
O=c1c(CCc2ccccc2)nc2cnc(N3CCOCC3)nc2n1-c1ccccc1	x	x	x	18%	x	u
CCn1c(=O)c(C(=O)NCCc2ccccc2)c(O)c2ccccc21	-9%	-10	-5%	2%	u	0%
Cc1cc(N2CCC(C)CC2)nc(SCC(=O)c2ccccc2)n1	-10%	-29	-4%	7%	-119*	14µM*
COc1cccc(-c2cc(C(=O)NCCN3CCOCC3)no2)c1	-4%	7	-1%	2%	18	4%
O=C1O/C(=C/c2ccccc2)c2ccccc21	u	3	-2%	4%	u	u
O=C(c1cc2ncc(Br)cn2n1)N1CCN(C(=O)c2ccco2)CC1	-23%	1	-6%	7%	-15	25µM*
COC(=O)CN=C1OC(=O)N2C(=O)C3=C4C(C[C@H]5C(=O)N(c6ccccc6)C(=O)[C@H]5[C@H]4[C@@]12Cc1ccccc1)[C@H]1C(=O)N(c2ccccc2)C(=O)[C@H]1[C@H]3C (stereo partly drawn)	-9%	-7	0%	2%	x	-6%
COCCCNC(=O)COc1ccc(Br)cc1Cl	-12%	7	-1%	5%	-90*	8%
COc1ccc(/C=N/NC(=O)c2cccnc2)cc1CSc1ccccn1	x	-3	x	5%	x	x
CCOC(=O)c1sc(NC(=O)CSc2nc3c(c(=O)n2-c2ccc(C)cc2)SCC3)c(C(=O)OCC)c1C	-29%	2	-1%	-10%	7	9.5µM*
COC(=O)c1cc(C(=O)OC)cc(N2C(=O)CC(NNC(=O)c3ccccc3Cl)C2=O)c1 (stereo not drawn)	-15%	5	-3%	-8%	-99*	u
CCOC(=O)N1CCC(N2C(=O)c3ccc(C(=O)O)cc3C2=O)CC1	-8%	5	2%	6%	29	4%
Cc1ccc(C=Nc2ccccc2C(=O)Nc2ccccc2)cc1	u	-6	0%	14%	44	u
C=CCc1ccc(OCC(O)COc2ccc(CC=C)cc2OC)c(OC)c1	-7%	x	6%	-24%	0	10µM*
COc1cc2oc(=O)cc(C)c2c(OC)c1OC	-11%	1	1%	6%	-22	u
O=C(c1cnn2c(C(F)(F)F)cc(-c3ccc4c(c3)OCO4)nc12)N1CCCC1	4.5µM*	0	-4%	10%	14	0%
CCS(=O)(=O)Nc1ccc(C(=O)c2ccccc2)cc1	0.28µM*	-9	-3%	-14%	-23	-10%
CCN(CC)CCC(=O)c1ccc(F)cc1	x	-2	x	4%	x	1.1µM*
CCN(C(=O)COC(=O)c1ccccc1SCC(=O)NC1CCCCCCC1)C1CCS(=O)(=O)C1 (stereo not drawn)	u	-5	0%	-3%	-112*	u
Cn1cccc1C(=O)N1CCC[C@@]2(CCN(C(=O)Nc3cccc(C#N)c3)C2)C1	-12%	x	1%	-6%	x	-12%
SMILES	HPGD block	GLA inh pH 4.5	12-hLO inh	GLA spleen mod	PNC assembly inh	ALDH1A1 block
CC(=O)c1cccc(NC(=O)CC2Oc3ccc(C)cc3NC2=O)c1 (stereo not drawn)	1%	-3	-4%	2%	9	3.2µM*
O=c1c2ccccc2c(C=NC2CCN(Cc3ccccc3)CC2)c(O)n1Cc1ccc2c(c1)OCO2	x	-16	x	-12%	x	-12%
CC1CCN(C(=O)CNS(=O)(=O)c2ccc(Br)s2)CC1	-23%	2	-11%	-1%	-24	8.9µM*
Cc1cccnc1NC(=S)Nc1ccc(Br)cc1Cl	x	-2	x	4%	x	u
Cc1nc(N2CCOCC2)c2nc(-c3ccccc3)n(CCN3CCCCC3)c2n1	u	-3	0%	-5%	x	u
CCN=C1NN=C(c2cc(C)n(CCc3ccccc3)c2C)CS1	x	-2	x	0%	x	u
O=C1N=C(N2CCN(c3ccccc3)CC2)S/C1=C/c1cccs1	16µM*	-20	-9%	-1%	76	u
Cc1occc1C(=O)NN=C1C2CC3CC(C2)CC1C3	-7%	-2	-1%	0%	-100*	u
Cn1c(C(=O)N2CCN(Cc3ccccc3)CC2)cc2c(=O)n(C)c3ccccc3c21	16µM*	-1	4%	-2%	33	u
CC1CC2=C(NC(=S)NC2c2cccc(F)c2)/C(=C/c2cccc(F)c2)C1 (stereo not drawn)	x	1	x	-22%	x	1.3µM*
O=c1c2ccccc2[nH]c(=S)n1Cc1ccc2c(c1)OCO2	x	-1	x	2%	x	4%
CCOC(=O)c1nn(-c2ccccc2)c2nnc(Cc3ccccc3)c(=O)n12	-12%	17	2%	9%	u	u
C/C(=N\NC(=O)CSc1nc2ccccc2o1)c1cccc(O)c1	x	2	x	6%	x	x
C=CCNC(=O)c1ccc(C2SCC(=O)N2Cc2ccco2)cc1 (stereo not drawn)	x	5	x	-3%	x	u
COc1cc(/C=C(\C#N)C(=O)Nc2nnc(C(F)(F)F)s2)ccc1OCc1ccc(C(F)(F)F)cc1C(F)(F)F	x	x	x	-10%	x	x
CC1=C(C(=O)Nc2ccccn2)C(c2ccc(Cl)cc2)NC(=S)N1 (stereo not drawn)	x	-3	x	-8%	x	3.5µM*
CCOC(=O)c1c(NC(=O)Cc2cccs2)sc(C(=O)N2CCCCC2)c1C	7.1µM*	1	-13%	5%	22	2.5µM*
Cc1ccc(-c2ccc(/C=N/O)o2)cc1[N+](=O)[O-]	x	-13	x	7%	x	3.2µM*
Clc1ccc(OCc2nn3c(-c4ccco4)nnc3s2)c(Cl)c1	3.2µM*	7	-7%	15%	22	-9%
CCOC(=O)Cc1csc(NC(=O)/C=C/c2ccc(Cl)cc2)n1	x	-9	x	0%	x	x
CC(=O)NC(Cc1ccccc1)C(=O)N1CCN(C(=O)c2ccco2)CC1 (stereo not drawn)	-13%	1	3%	9%	57	10µM*
